Test results: publication PMC7862700, “An all-to-all approach to the identification of sequence-specific readers for epigenetic DNA modifications on cytosine”

Assays:
Test in all cases: DAPPL (digital affinity profiling via proximity ligation, sequencing); 10 mM Tris-HCl pH 7.5, 50 mM NaCl, 1 mM DTT, 4% glycerol, room temperature, 30 min; GST-TFs on glutathione beads, 16-mer random dsDNA library, 0.1% formaldehyde crosslink after washing; high values mean tight binding
FLI1 = target: T1, FLI1 (Homo sapiens, UniProt Q01543 1-452); conditions: protein: recombinant; tags: N-terminal GST; dsDNA, one strand shown
T1 sequence: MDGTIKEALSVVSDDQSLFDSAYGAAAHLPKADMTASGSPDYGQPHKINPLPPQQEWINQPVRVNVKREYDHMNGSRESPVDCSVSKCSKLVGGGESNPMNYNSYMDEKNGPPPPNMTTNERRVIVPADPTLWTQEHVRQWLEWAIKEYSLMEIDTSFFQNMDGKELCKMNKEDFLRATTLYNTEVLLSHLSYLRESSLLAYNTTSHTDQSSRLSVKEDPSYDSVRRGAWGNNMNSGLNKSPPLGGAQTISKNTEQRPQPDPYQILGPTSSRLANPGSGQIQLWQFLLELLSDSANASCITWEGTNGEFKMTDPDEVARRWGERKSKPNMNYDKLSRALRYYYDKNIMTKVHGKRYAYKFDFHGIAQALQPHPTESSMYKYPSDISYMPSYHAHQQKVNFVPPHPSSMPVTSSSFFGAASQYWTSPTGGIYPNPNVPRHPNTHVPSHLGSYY
Procedure, shortened: (§1)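 A tag-only sample was pooled with DNA-barcoded human transcription factors that had been expressed in yeast as GST fusions and captured on glutathione beads. The pools were incubated for 30 min at room temperature with 200 nmole of a random double-stranded 16-mer DNA library in Tris/NaCl/DTT/glycerol buffer, then washed, crosslinked with 0.1% formaldehyde, proximity-ligated (BsaI/T4 ligase, 1 h, 37 °C), PCR-amplified and sequenced on an Illumina NextSeq500. Binding signal is each hexamer's read frequency for a factor divided by its frequency for the tag-only sample.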

ELK1 = target: T2, ELK1 (Homo sapiens, UniProt P19419 1-428); conditions: protein: recombinant; tags: N-terminal GST; dsDNA, one strand shown
T2 sequence: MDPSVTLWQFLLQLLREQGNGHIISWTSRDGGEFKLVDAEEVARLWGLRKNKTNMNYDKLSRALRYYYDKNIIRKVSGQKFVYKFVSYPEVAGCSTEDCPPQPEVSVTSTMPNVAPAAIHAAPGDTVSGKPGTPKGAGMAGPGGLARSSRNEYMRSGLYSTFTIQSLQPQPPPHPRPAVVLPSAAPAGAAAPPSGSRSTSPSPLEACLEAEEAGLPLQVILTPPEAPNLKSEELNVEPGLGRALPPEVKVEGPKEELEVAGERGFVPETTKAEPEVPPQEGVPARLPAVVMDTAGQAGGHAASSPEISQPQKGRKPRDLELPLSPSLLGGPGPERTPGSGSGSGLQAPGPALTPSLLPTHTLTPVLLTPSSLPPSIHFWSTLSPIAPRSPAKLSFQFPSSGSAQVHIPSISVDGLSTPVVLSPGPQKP
Procedure, shortened: as §1

GABPA = target: T3, GABPA (Homo sapiens, UniProt Q06546 1-454); conditions: protein: recombinant; tags: N-terminal GST; dsDNA, one strand shown
T3 sequence: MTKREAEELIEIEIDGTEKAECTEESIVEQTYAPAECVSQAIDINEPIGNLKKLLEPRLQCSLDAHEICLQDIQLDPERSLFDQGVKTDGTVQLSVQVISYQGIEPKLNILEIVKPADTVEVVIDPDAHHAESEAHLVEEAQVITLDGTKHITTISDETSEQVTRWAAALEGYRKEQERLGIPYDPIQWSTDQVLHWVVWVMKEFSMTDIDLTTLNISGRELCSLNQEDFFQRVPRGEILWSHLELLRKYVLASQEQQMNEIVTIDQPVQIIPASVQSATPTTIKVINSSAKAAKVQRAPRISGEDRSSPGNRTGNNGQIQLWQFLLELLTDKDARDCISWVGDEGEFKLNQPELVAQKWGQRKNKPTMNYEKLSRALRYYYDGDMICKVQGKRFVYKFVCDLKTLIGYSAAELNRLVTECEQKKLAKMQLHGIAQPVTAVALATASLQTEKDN
Procedure, shortened: as §1

ERG = target: T4, ERG (Homo sapiens, UniProt P11308 1-479); conditions: protein: recombinant; tags: N-terminal GST; dsDNA, one strand shown
T4 sequence: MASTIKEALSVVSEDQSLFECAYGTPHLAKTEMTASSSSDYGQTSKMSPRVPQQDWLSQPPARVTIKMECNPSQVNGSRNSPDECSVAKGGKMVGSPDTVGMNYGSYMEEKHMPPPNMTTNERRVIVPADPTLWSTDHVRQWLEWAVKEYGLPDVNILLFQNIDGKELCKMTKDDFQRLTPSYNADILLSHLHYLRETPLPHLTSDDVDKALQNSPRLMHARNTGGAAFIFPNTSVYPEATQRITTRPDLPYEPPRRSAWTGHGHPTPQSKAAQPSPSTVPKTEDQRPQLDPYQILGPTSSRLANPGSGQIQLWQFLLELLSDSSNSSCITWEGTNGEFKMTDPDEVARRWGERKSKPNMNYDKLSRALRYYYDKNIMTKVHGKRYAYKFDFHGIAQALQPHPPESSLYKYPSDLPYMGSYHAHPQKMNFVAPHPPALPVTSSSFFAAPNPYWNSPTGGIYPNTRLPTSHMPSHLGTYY
Procedure, shortened: as §1

ELF1 = ELF1 (Homo sapiens, UniProt P32519 1-619); conditions: protein: recombinant; tags: N-terminal GST; dsDNA, one strand shown
Sequence of ELF1 (P32519 whole entry): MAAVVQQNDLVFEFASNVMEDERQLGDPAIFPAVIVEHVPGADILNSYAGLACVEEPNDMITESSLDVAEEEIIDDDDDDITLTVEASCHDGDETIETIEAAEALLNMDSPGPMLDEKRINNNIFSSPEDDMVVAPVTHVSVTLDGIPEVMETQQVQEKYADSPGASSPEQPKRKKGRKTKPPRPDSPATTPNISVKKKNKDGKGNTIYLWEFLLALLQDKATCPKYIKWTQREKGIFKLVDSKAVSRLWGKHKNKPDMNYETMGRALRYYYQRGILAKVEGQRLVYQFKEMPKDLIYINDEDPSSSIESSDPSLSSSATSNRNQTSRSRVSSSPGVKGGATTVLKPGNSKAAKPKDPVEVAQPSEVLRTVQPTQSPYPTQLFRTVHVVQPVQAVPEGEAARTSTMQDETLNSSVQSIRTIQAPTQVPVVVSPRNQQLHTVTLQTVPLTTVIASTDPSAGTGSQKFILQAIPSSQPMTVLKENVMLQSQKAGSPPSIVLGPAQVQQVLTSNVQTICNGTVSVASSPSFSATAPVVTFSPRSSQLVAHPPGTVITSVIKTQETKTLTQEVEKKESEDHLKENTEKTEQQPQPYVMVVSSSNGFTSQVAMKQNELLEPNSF
Procedure, shortened: as §1

EHF = target: T5, EHF (Homo sapiens, UniProt Q9NZC4 1-300); conditions: protein: recombinant; tags: N-terminal GST; dsDNA, one strand shown
T5 sequence: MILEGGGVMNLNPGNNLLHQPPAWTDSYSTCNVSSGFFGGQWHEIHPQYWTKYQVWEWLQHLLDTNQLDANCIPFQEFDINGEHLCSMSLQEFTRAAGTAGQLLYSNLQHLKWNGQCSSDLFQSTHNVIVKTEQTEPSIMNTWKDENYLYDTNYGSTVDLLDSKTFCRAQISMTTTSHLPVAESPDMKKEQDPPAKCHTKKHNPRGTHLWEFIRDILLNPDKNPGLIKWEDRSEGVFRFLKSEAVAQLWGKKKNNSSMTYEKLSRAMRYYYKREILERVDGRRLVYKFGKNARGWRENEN
Procedure, shortened: as §1

SPI1 = SPI1 (Homo sapiens, UniProt P17947 1-270); conditions: protein: recombinant; tags: N-terminal GST; dsDNA, one strand shown
Procedure, shortened: as §1

SPIB = SPIB (Homo sapiens, UniProt Q01892 1-262); conditions: protein: recombinant; tags: N-terminal GST; dsDNA, one strand shown
Sequence of SPIB (Q01892 whole entry): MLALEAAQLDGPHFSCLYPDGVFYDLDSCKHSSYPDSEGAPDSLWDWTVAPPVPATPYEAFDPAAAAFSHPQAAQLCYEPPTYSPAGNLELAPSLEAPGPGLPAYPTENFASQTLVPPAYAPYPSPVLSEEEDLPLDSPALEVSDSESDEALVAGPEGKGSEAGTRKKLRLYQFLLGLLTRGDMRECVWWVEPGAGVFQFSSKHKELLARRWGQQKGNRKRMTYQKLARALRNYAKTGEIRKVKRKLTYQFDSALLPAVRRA
Procedure, shortened: as §1

ELK3 = target: T6, ELK3 (Homo sapiens, UniProt P41970 1-407); conditions: protein: recombinant; tags: N-terminal GST; dsDNA, one strand shown
T6 sequence: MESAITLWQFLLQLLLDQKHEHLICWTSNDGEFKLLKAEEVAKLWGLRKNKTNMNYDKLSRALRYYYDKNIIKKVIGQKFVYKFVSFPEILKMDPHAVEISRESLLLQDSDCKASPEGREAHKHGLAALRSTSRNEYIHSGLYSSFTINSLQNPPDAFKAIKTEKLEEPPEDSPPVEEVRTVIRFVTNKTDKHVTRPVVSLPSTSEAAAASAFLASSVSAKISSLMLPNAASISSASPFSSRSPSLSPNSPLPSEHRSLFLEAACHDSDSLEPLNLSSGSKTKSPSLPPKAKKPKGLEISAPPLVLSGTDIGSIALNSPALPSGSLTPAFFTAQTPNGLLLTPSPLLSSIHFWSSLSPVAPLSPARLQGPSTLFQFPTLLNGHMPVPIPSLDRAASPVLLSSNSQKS
Procedure, shortened: as §1

FEV = target: T7, FEV (Homo sapiens, UniProt Q99581 1-238); conditions: protein: recombinant; tags: N-terminal GST; dsDNA, one strand shown
T7 sequence: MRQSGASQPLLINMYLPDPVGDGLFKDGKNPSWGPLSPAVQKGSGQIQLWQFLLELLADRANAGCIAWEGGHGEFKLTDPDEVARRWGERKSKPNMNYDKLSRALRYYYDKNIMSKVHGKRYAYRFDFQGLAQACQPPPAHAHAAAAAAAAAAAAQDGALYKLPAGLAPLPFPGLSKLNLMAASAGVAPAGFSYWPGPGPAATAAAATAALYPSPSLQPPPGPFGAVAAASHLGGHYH
Procedure, shortened: as §1

ETV5 = ETV5 (Homo sapiens, UniProt P41161 1-510); conditions: protein: recombinant; tags: N-terminal GST; dsDNA, one strand shown
Sequence of ETV5 (P41161 whole entry): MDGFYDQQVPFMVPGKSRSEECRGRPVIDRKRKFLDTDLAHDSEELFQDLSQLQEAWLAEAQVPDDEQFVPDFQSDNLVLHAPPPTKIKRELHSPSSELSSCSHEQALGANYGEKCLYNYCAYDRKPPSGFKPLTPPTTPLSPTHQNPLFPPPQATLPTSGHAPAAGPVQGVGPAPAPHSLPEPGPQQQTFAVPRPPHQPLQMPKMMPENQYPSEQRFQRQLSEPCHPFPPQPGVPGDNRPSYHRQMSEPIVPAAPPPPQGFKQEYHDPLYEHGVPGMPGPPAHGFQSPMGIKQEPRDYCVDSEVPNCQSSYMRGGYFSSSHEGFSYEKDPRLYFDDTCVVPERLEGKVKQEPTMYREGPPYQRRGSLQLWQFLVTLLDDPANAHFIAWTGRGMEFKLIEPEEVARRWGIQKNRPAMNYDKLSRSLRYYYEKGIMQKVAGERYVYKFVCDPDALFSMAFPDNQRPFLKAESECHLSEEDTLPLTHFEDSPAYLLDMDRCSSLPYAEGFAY
Procedure, shortened: as §1

HSF1 = HSF1 (Homo sapiens, UniProt Q00613 1-529); conditions: protein: recombinant; tags: N-terminal GST; chain copies: 3; dsDNA, one strand shown
Sequence of HSF1 (Q00613 whole entry): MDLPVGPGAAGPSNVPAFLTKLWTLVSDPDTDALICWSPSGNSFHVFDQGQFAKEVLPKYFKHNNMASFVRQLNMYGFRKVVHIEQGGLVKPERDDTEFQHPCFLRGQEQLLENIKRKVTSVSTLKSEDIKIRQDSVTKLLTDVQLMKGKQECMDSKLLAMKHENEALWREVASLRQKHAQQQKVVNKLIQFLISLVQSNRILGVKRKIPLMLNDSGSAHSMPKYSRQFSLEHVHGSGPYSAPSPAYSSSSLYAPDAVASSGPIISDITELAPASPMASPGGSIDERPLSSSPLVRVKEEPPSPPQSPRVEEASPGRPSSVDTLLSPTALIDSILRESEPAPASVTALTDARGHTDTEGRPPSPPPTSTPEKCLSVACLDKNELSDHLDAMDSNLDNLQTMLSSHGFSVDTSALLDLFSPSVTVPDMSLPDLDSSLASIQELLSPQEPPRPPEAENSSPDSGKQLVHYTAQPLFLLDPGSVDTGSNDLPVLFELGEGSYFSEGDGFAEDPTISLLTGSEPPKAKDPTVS
Procedure, shortened: as §1

SPIC = target: T8, SPIC (Homo sapiens, UniProt Q8N5J4 1-248); conditions: protein: recombinant; tags: N-terminal GST; dsDNA, one strand shown
T8 sequence: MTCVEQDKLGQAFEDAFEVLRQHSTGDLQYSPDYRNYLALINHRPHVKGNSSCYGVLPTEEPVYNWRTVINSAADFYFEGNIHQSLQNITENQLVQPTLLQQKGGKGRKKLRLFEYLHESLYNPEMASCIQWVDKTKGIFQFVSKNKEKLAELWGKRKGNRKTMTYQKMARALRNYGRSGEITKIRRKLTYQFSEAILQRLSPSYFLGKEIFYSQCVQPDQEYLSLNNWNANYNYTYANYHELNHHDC
Procedure, shortened: as §1

ELF4 = ELF4 (Homo sapiens, UniProt Q99607 1-663); conditions: protein: recombinant; tags: N-terminal GST; dsDNA, one strand shown
Sequence of ELF4 (Q99607 whole entry): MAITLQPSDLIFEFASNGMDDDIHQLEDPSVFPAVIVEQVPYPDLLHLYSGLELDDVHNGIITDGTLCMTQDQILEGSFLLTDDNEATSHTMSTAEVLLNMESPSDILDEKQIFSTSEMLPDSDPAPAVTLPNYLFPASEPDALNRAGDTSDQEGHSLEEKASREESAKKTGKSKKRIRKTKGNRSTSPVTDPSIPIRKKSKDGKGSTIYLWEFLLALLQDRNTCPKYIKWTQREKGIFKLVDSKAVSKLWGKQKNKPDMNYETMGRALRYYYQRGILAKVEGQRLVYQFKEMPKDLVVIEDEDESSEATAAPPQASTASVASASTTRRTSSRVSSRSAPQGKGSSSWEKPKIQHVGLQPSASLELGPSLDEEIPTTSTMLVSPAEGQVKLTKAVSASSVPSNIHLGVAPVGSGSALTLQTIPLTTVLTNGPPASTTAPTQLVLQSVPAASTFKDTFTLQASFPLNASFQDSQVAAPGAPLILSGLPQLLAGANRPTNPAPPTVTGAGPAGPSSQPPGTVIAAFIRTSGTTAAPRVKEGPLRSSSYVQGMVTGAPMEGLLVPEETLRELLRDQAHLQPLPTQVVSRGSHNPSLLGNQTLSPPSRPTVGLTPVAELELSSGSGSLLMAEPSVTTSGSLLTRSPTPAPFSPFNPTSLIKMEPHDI
Procedure, shortened: as §1

ELK4 = target: T9, ELK4 (Homo sapiens, UniProt P28324-2 1-405); conditions: protein: recombinant; tags: N-terminal GST; dsDNA, one strand shown
T9 sequence: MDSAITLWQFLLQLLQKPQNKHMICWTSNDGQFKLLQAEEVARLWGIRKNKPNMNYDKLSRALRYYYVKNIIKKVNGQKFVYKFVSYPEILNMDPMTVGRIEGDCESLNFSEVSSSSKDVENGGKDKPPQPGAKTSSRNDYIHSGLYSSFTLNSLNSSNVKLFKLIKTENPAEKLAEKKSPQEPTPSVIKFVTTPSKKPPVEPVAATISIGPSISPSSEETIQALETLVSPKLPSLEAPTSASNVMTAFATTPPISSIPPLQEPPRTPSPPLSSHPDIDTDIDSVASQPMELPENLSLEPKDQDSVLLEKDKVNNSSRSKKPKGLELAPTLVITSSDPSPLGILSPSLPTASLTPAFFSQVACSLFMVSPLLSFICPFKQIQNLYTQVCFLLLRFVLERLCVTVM
Procedure, shortened: as §1

ETV2 = target: T10, ETV2 (Homo sapiens, UniProt O00321 1-342); conditions: protein: recombinant; tags: N-terminal GST; dsDNA, one strand shown
T10 sequence: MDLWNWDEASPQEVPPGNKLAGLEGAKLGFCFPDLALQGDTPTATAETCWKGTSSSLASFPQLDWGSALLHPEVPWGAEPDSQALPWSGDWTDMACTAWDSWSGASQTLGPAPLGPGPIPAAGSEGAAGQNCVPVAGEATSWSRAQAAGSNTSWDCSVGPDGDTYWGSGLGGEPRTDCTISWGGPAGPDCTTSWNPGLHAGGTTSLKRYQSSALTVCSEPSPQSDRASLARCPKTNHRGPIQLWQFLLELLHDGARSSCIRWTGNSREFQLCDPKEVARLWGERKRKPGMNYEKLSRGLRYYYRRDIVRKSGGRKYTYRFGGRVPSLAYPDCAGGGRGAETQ
Procedure, shortened: as §1

ELF3 = target: T11, ELF3 (Homo sapiens, UniProt P78545 1-371); conditions: protein: recombinant; tags: N-terminal GST; dsDNA, one strand shown
T11 sequence: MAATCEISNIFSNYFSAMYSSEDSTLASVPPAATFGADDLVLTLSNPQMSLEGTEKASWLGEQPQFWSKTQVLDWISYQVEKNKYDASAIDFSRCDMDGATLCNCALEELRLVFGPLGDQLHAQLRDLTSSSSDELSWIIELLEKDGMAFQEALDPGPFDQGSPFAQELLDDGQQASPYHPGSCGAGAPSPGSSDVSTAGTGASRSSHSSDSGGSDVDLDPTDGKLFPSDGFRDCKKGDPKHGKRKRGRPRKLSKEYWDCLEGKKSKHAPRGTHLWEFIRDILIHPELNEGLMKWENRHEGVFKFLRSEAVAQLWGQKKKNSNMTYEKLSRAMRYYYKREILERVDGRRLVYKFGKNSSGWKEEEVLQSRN
Procedure, shortened: as §1

CRX = CRX (Homo sapiens, UniProt O43186 1-299); conditions: protein: recombinant; tags: N-terminal GST; dsDNA, one strand shown
Sequence of CRX (O43186 whole entry): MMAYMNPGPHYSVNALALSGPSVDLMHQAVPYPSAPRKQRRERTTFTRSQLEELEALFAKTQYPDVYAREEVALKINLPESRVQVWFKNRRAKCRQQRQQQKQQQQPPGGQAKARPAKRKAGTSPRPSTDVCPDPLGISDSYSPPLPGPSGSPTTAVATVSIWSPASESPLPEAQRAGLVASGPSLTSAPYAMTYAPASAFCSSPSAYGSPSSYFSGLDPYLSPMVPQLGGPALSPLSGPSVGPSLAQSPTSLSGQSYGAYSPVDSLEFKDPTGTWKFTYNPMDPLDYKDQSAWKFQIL
Procedure, shortened: as §1

ETV1 = ETV1 (Homo sapiens, UniProt P50549 1-477); conditions: protein: recombinant; tags: N-terminal GST; dsDNA, one strand shown
Sequence of ETV1 (P50549 whole entry): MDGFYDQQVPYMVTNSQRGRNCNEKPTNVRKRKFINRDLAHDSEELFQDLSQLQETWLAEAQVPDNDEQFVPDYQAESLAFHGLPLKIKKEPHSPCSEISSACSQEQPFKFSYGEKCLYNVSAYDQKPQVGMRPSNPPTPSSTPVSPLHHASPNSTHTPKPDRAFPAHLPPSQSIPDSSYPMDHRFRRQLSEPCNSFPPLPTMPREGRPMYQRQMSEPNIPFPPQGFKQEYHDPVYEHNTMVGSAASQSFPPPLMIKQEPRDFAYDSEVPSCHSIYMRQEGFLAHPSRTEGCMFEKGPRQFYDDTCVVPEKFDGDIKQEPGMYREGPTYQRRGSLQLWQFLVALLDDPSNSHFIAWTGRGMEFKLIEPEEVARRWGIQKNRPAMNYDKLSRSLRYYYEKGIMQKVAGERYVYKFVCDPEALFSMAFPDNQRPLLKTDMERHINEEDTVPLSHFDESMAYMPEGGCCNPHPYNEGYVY
Procedure, shortened: as §1

Q: How did the binding signal (FLI1) turn out when ATATAT was run?
A: 1.47 fold enrichment (6-mer frequency, TF over GST control)

Q: And the binding signal (ELK1)?
A: 1.38 fold enrichment (6-mer frequency, TF over GST control)

Q: What about the binding signal (GABPA) of the same sequence?
A: 1.44 fold enrichment (6-mer frequency, TF over GST control)

Q: What about the binding signal (ERG) of the same sequence?
A: 1.38 fold enrichment (6-mer frequency, TF over GST control)

Q: And the binding signal (ELF1)?
A: 1.47 fold enrichment (6-mer frequency, TF over GST control)

Q: And the binding signal (EHF)?
A: 1.4 fold enrichment (6-mer frequency, TF over GST control)

Q: What about the binding signal (SPI1) of the same sequence?
A: 1.37 fold enrichment (6-mer frequency, TF over GST control)

Q: What about the binding signal (SPIB) of the same sequence?
A: 1.42 fold enrichment (6-mer frequency, TF over GST control)

Q: What about the binding signal (ELK3) of the same sequence?
A: 1.4 fold enrichment (6-mer frequency, TF over GST control)

Q: And the binding signal (FEV)?
A: 1.41 fold enrichment (6-mer frequency, TF over GST control)

Q: What about the binding signal (ETV5) of the same sequence?
A: 1.42 fold enrichment (6-mer frequency, TF over GST control)

Q: What about the binding signal (HSF1) of the same sequence?
A: 1.31 fold enrichment (6-mer frequency, TF over GST control)

Q: What about the binding signal (SPIC) of the same sequence?
A: 1.51 fold enrichment (6-mer frequency, TF over GST control)

Q: And the binding signal (ELF4)?
A: 1.38 fold enrichment (6-mer frequency, TF over GST control)

Q: What about the binding signal (ELK4) of the same sequence?
A: 1.55 fold enrichment (6-mer frequency, TF over GST control)

Q: What about the binding signal (ETV2) of the same sequence?
A: 1.31 fold enrichment (6-mer frequency, TF over GST control)

Q: And the binding signal (ELF3)?
A: 1.64 fold enrichment (6-mer frequency, TF over GST control)

Q: And the binding signal (CRX)?
A: 1.46 fold enrichment (6-mer frequency, TF over GST control)

Q: And the binding signal (ETV1)?
A: 1.33 fold enrichment (6-mer frequency, TF over GST control)
